# Bioassay records (PubChem BioAssay)
# D2 ag-1 = HTS Assay for Allosteric Agonists of the Human D2 Dopamine Receptor: Primary Screen for Agonists; actives 0.53% (n = 340,000); HEK293 T-REx D2 cells, calcium flux agonist mode; activation, % at 2 µM; D(2) dopamine receptor (Homo sapiens), P14416; AID 485358, 2010;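 active means activation over 3 SD above normal in the single-dose calcium agonist read, cut at about 30% in these data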; further: 0% is about no effect
# Target sequence (P14416 whole entry, looked up): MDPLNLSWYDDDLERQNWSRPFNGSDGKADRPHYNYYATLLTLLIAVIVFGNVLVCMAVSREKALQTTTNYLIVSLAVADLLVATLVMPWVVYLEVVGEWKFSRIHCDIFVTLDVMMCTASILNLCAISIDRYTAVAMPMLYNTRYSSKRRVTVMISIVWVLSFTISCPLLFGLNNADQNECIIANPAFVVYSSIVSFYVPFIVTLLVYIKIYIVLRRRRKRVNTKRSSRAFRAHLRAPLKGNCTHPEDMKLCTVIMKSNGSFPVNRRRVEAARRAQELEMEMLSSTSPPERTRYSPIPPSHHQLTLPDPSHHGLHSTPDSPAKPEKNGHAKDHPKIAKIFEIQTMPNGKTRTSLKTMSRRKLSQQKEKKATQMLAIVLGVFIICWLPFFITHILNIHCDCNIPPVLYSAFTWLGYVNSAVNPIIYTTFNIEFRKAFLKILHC
#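 Tetracycline-induced HEK293 T-REx cells with force-coupled D2 receptor, plated overnight at 30 C, loaded with no-wash calcium dye. After a 10 s baseline, compound was pin-added and calcium flux read kinetically for 180 s; calcium rises flagged agonists.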
# D2 PAM-1 = Beta-Arrestin HTS for Positive Allosteric Modulators of the Human D2 Dopamine Receptor: Potentiators | D(2) dopamine receptor (Homo sapiens), P14416 | DiscoveRx D2 beta-arrestin cells, luminescence, 90 min; 100% = 57 uM dopamine signal | potentiation, % (concentration not given with the values) | actives 0.23% (n = 360,000) | AID 624464, 2012; in the data active means potentiation above about 50%; inconclusive means mostly about 30% to 49%
#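 D2 cells co-treated with compound plus 50 nM dopamine (EC20) for 90 min at 37 deg C to detect potentiation. Beta-arrestin recruitment was read as enzyme-fragment luminescence after 1 h at ambient temperature. Full response was set by 57 uM dopamine.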
# D2 ag-2 = Beta-Arrestin HTS for Positive Allosteric Modulators of the Human D2 Dopamine Receptor: Agonists. actives 0.084% (n = 360,000). D(2) dopamine receptor (Homo sapiens), P14416. DiscoveRx PathHunter D2 beta-arrestin, luminescence, 90 min; 100% = 57 uM dopamine signal. activation, % (no concentration beside the values); in the data active means activation above about 40%; inconclusive means between about 15% and that limit
#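 DiscoveRx PathHunter D2 beta-arrestin cells (2,100/well) attached overnight, then compound-stimulated 90 min at 37 C in HBSS/10 mM HEPES/0.1% Tween-20 buffer; beta-galactosidase complementation read by luminescence after 1 h at ambient temperature. Dopamine 57 uM final (EC100) as control.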
# D2 antag = HTS Assay for Allosteric Antagonists of the Human D2 Dopamine Receptor: Primary Screen for Antagonists | D(2) dopamine receptor (Homo sapiens), P14416 | HEK293 TREx D2 cells, calcium flux, dopamine EC80 | inhibition, % at 10 µM | actives 2% (n = 340,000) | AID 485344, 2010; in the data active means inhibition above about 30%; inactive means below that, where a call was filed; further: 0% is about no effect
#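 Tetracycline-induced HEK293 TREx cells expressing D2 receptor forced-coupled to calcium signalling, loaded with no-wash calcium dye. Compounds added and calcium flux read 180 s, then dopamine added at EC80 and read a further 180 s.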
# Apoferritin bind = qHTS Assay for Identification of Novel General Anesthetics | Potency, µM (series often up to 77.5 µM), inactives show at the top dose activity change, negative = displacement, actives largely listed as inhibitors | Ferritin light chain (Equus caballus), P02791 | apoferritin/1-aminoanthracene competitive binding, fluorescence | actives 0.074% (n = 350,000); active means well fitted inhibition curve with a large enough effect; inconclusive means small, poorly fitted or top-dose-only effect; inactive means no such curve, though single readings can be large or run the other way; further: potency means the concentration at half of the fitted maximal effect; on the % scale 0 is the no-effect control and ±100 the full control effect; nearly all actives have a fitted effect of over 20% in size
# Target sequence (P02791 2-175 limits assumed): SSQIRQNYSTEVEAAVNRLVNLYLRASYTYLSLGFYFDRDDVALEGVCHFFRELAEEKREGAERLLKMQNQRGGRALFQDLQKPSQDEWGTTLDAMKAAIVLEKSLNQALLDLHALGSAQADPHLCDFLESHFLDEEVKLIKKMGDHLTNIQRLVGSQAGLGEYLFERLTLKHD
#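 Steps: apoferritin (10 uM) was premixed with half-saturated 1-AMA in PBS, compounds were pin-transferred, plates stood 10 min at room temperature, fluorescence was read at 380/535 nm, and curves were fitted with a Hill equation.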
# D2 PAM-2 = HTS Assay for Positive Allosteric Modulators of the Human D2 Dopamine Receptor: Primary Screen for Potentiators; HEK293 T-REx D2, calcium flux, EC20 dopamine potentiation; D(2) dopamine receptor (Homo sapiens), P14416; potentiation, % at 10 µM; actives 0.34% (n = 340,000); AID 485347, 2010;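 active means potentiation over 3 SD above the plate norm, cut at about 30% in these data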; further: 0% is about no effect
#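 Cells plated with tetracycline inducer and held overnight at 30 C; calcium dye loaded 30–90 min at room temperature; baseline taken, compound added and read 180 s; EC20 dopamine then added and read 180 s.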
# The depositor's hits bear a star; ? = inconclusive; . = not tested or not shown. Hits are enriched below; roughly 2.5% of the tested compounds scored in any of these assays.
SMILES,D2 ag-1,D2 PAM-1,D2 ag-2,D2 antag,Apoferritin bind,D2 PAM-2
COCCn1c(SCC(=O)Nc2nnc(C)s2)nnc1-c1c[nH]c2ccccc12,0,-2,-2,2,-4%,9
COc1cc(NC(=O)N2c3ccccc3Sc3ccccc32)c(C(=O)O)cc1OC,0,3,50*,8,-19%,-1
O=C(COC(=O)COc1ccccc1)NC12CC3CC(CC(C3)C1)C2,0,-4,-2,34*,.,19
CC[C@]12CCCN3CCc4c(n(c5ccccc45)C(=O)C1)[C@@H]32,1,5,-3,0,.,14
CCc1nnc(NC(=O)CSc2nnc(-c3ccncc3)n2C)s1,1,-5,-3,-16,-4%,31*
O=S(=O)(Cc1ccccc1)N1CCN(Cc2ccc(Br)cc2)CC1,1,-9,-4,12,-7%,-19
COc1cc(Cl)cc2c1Sc1ccccc1/C2=C/CCN(C)C,-2,-34,-4,63*,-24%,-23
COc1ccc(Nc2ccc3c(c2)=NC2(CCCCC2)[N+]=3[O-])cc1,0,-14,-3,4,?,-7
COc1ccc(C2=NN(C(=O)CCC(=O)O)C(c3ccccc3OC)C2)cc1 (configuration not stated),0,-1,1,-11,0%,0
O=C1c2ccccc2C(O)N1Cc1cccs1 (configuration not stated),0,-1,-3,47*,-6%,5
COc1ccc(C(O)c2coc3ccc(O)c(CN(C)C)c23)cc1 (configuration not stated),1,-6,-1,12,-4%,-6
Cc1ccc2nc(SCC(=O)Nc3ccc(C)c(Cl)c3)nc(=O)n2c1,-1,-8,0,35*,.,11
COc1ccc(Cl)c(NC(=O)NCCN2CCN(c3ccccc3)CC2)c1,17,-3,-1,-12,-1%,-35
CC(C)(C)C(=O)NC1CCN(S(=O)(=O)c2cccc(C(F)(F)F)c2)CC1,0,-4,-1,-1,-4%,-5
CCOC(=O)Cn1c(C)c(Br)c(=O)c2cccc(C)c21,0,-27,-3,31*,-13%,-11
CN1CCC(N(C)S(=O)(=O)c2ccc(NC(=O)Cc3ccc(F)cc3)cc2)CC1,0,-3,1,-6,.,2
CCc1cc(=O)oc2cc(C)cc(OCC(=O)NC(Cc3c[nH]c4ccc(O)cc34)C(=O)O)c12 (configuration not stated),1,20,7,48*,-8%,-12
Cc1nc(-c2nc(CC(=O)NNC(=O)c3ccc(Cl)cc3)cs2)cs1,1,-5,-3,-2,4%,-4
CC(C)(C)SCCNC(=O)CN(c1ccccc1)S(=O)(=O)c1ccc(F)cc1,1,-1,-3,32*,-5%,-4
CCOC(=O)C1=NNC2(CC(=O)N(c3cccc(C)c3)C2=O)C1 (configuration not stated),0,-2,-2,-4,-6%,23
CCCNS(=O)(=O)c1ccc(OCC(=O)NCCCOC)cc1,1,-3,1,30*,5%,-14
COc1cc(C(=O)O/N=C(\N)c2ccncc2)cc(OC)c1OC,-1,84*,14,13,-13%,-9
N#CC1=C(N)Oc2cc(O)c(Cl)cc2C1c1ccccc1F (configuration not stated),44*,19,8,-29,150%,-4
COc1ccc(NS(=O)(=O)c2cc3c(cc2C)N(C)CCO3)c(OC)c1,0,0,-2,8,-19%,8
CCN1CCN(CCOCCOc2ccccc2-c2ccccc2)CC1,-1,.,.,60*,-8%,-19
SMILES,D2 ag-1,D2 PAM-1,D2 ag-2,D2 antag,Apoferritin bind,D2 PAM-2
Cc1nn(-c2ccc(Cl)cc2)c2sc(C(=O)N3CCN(c4ccccn4)CC3)cc12,-1,-7,1,1,3%,32*
CCc1ccc(-c2nc(CS(=O)CC(=O)NCc3ccco3)c(C)o2)cc1 (configuration not stated),0,-2,0,-11,-13%,73*
COc1cc(OC)c2c(=O)c(OC)c(-c3ccc(OC)c(OC)c3)oc2c1,0,-4,4,12,-17%,5
O=C(Nc1cccc(C(F)(F)F)c1)C1CC(=O)N(CCc2ccccc2)C1 (configuration not stated),0,-33,1,63*,.,-22
CCOc1cc(C(=O)O/N=C(\N)c2ccc([N+](=O)[O-])cc2)cc(OCC)c1OCC,0,76*,?,-4,-16%,4
C/C(CC(=O)Nc1cccc(C(F)(F)F)c1)=N\NC(=O)c1ccncc1,1,-5,-3,5,-16%,-5
Cc1cccc(/C=N/NC(=O)c2cc3c(s2)-c2ccccc2CC3)c1,1,0,0,32*,-4%,14
Cc1ccc(SCCC(=O)Nc2ccccc2Br)cc1,0,1,-2,-15,-3%,3
CC(C)N(Cc1ccccc1)C(=O)CC(=O)N(Cc1ccccc1)C(C)C,0,-11,-2,1,0%,35*
CC(C)Cc1nnc(NS(C)(=O)=O)s1,1,-2,1,1,-7%,2
CCOC(=O)c1c(C)[nH]c(C)c1S(=O)(=O)Nc1ccc(CN2CCCCC2)cc1,0,-28,-2,-8,-1%,-6
O=C(NCCCN1CCCC1=O)c1ccc2c(c1)NC(=O)C(N1CCOCC1)S2 (configuration not stated),1,13,2,33*,7%,.
O=C(COC(=O)c1ccc(Br)cc1)NCC1CCCO1 (configuration not stated),.,-22,-3,.,.,.
Cc1oc2ccc(O)cc2c1C(=O)c1ccc([N+](=O)[O-])cc1,0,54*,7,-3,-22%,1
